Data from PubChem BioAssay (NCATS).
Records with an inconclusive call do not appear. A call without a number means that no potency is given here. Calls of active or inactive are those of the source. Calls come from the whole dose curve; as a rule, active = well fitted cell-killing curve with a large enough effect; inconclusive = small, poorly fitted or top-dose-only effect, or effect the other way; inactive = flat fitted curve, though single readings scatter.

System: OV90
Experiment: Primary qHTS to identify gynecologic anti-cancer compounds using libraries of approved drugs and bioactive compounds (AID 1345084); note: nearly all actives have a fitted effect of over 55% in size
Details: Gynecologic cancer cell panel viability, ATPlite luminescence, 48 h; series mostly up to 57.5 µM
Outline: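 Five-concentration response, 48 h; readout is ATP-driven luciferase luminescence.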
Potency is the fitted concentration of half-maximal effect.

Row | Compound | Potency
1 | CC(=O)CC(=O)Nc1ccc(Cl)c(C(F)(F)F)c1 | inactive
2 | CCCOc1ccc(CCc2nc3cc(-c4c(C)noc4C)ccc3n2CCN2CCOCC2)cc1 | inactive
3 | CC(NC(=O)Cc1cc(F)cc(F)c1)C(=O)NC1C(=O)N(C)c2ccccc2-c2ccccc21 (stereo not given) | inactive
4 | N#Cc1ccc(COc2ccc(-c3cccc4nc(NC(=O)C5CC5)nn34)cc2)cn1 | inactive
5 | C=C1C(=O)O[C@@H]2[C@H]3C(C)=CC(=O)C3=C(C)[C@@H](OC(=O)/C(C)=C\C)[C@H](O)[C@@H]12 | inactive
6 | C=C1C(=O)O[C@H]2CC(=C)[C@H]3CC[C@@](C)(O)[C@@H]3CC12 (stereo not given in full) | inactive
7 | CN(C)CCN(Cc1ccc(-c2ccc(CNCCc3ccccc3)cc2)cc1)C(=O)CCC1CCCC1 | 22.4 µM (active)
8 | CC1(C)CN(C(=O)c2ccc(-c3cccc4nc(NC(=O)C5CC5)nn34)cc2)C1 | inactive
9 | CCN(CC)C(=O)c1ccc(Nc2nc(OCC3CCCCC3)c3[nH]cnc3n2)cc1 | inactive
10 | C=C1C(=O)OC2/C=C(\C)CC/C=C(\C)CC(OC(C)=O)C12 (stereo not given) | inactive
11 | CCC(C)C(=O)OC1C(C)C2(O)C(C=C(CO)CC3(O)C(=O)C(C)=CC32)C2C(C)(C)C12OC(=O)C(C)C (stereo not given) | inactive
12 | CCOC(=O)c1csc(Nc2ccc(Cl)cc2)n1 | inactive
13 | FC(F)(F)c1ccccc1-c1cc(C(F)(F)F)c2nc(C3=NOC4(CCCCC4)C3)[nH]c2c1 | inactive
14 | Cc1ccc(-c2c(C(=O)CCl)n(CCCO)c3ncnc(N)c23)cc1 | inactive
15 | CCn1c(=O)c(-c2ccc(-c3cncs3)cc2Cl)cc2cnc(Nc3ccc(N4CCN(C)CC4)cc3)nc21 | inactive
